Screening data from PubChem BioAssay.
HPGD inh – blocks human HPGD enzyme activity; P15428; purified HPGD, NADH fluorescence kinetic, PGE2 substrate; Potency, µM, without a hit: at the top dose activity change, negative = inhibition, hits mostly inhibitors; 150,000 compounds, 4.3% hits; AID 894; active = well fitted inhibition curve with a large enough effect, not every such curve was filed as active; inconclusive = small, poorly fitted or top-dose-only effect, or another doubt; inactive = no such curve, though single readings can be large or run the other way
Target sequence (P15428 whole entry, looked up): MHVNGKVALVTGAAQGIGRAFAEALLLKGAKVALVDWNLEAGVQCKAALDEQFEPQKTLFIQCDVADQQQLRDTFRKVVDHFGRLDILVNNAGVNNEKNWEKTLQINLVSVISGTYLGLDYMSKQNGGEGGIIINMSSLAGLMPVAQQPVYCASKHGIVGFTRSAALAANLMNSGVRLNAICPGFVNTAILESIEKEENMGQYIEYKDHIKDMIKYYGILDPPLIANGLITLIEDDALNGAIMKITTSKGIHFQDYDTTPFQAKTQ
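20 nM HPGD preincubated 15 min at room temperature with compound in 50 mM Tris-HCl pH 8, 0.01% Tween 20. Started with 1 mM NAD+ and 30 uM prostaglandin E2; NADH fluorescence (360/450 nm) read 5 times over 30-s intervals, last minus first.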
NPSR antagonist – neuropeptide S receptor (human) antagonism, cAMP | AID 1461 | CHO-NPSR cells, cAMP TR-FRET, antagonist mode | 220,000 compounds, 1% hits | Potency, µM (top dose mostly 38.3 µM), without a hit: at the top dose activity change, negative = inhibition, hits mostly inhibitors; note: nearly all actives have a fitted effect of over 50% in size
ALDH1A1 block – blocks purified human ALDH1A1 activity. P00352. Potency, µM (titrated, usually from 75.3 µM), without a hit: top-dose activity, negative = inhibition, hits mostly inhibitors. Purified ALDH1A1, NADH fluorescence, propionaldehyde substrate. 220,000 compounds, 7.3% hits; active = well fitted inhibition curve with a large enough effect, not every such curve was filed as active; inconclusive = small, poorly fitted or top-dose-only effect, or another doubt; inactive = no such curve, though single readings can be large or run the other way;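 note: plate controls were no enzyme wells and a reference inhibitor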
Tau fluor counter – counter-screen for tau fibril formation inhibitors. tau K18 P301L Alexa594 fluorescence, heparin fibrillization. 280,000 compounds, 0.93% hits. AID 1463. Potency, µM (top dose mostly 57.7 µM), for inactives: at the top dose activity change, negative = decrease; note: nearly all actives have a fitted effect of over 55% in size
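Human tau K18 P301L (15 uM unlabeled, 0.24 uM Alexa 594-labeled) in 100 mM sodium acetate pH 7 with 20 uM heparin, 6 hr at 37 C. ThT 30 uM added, 1 hr ambient; Alexa 594 FP and total fluorescence read at 555/632 nm.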
Tau FP inhib – inhibitors of human tau fibril formation; P10636; K18 P301L tau heparin fibrillization, Alexa594 FP, 6 h; Potency, µM (series often up to 57.7 µM), for inactives: top-dose activity, negative = inhibition, usual class: inhibitors; 280,000 compounds, 0.39% hits; AID 1468; note: nearly all actives have a fitted effect of over 55% in size
Target sequence (P10636 561-689 P618L limits assumed): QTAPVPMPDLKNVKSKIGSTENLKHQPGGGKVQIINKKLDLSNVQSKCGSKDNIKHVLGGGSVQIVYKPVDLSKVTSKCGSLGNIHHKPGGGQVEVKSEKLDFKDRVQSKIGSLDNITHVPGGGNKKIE
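Compound effects on tau fibrillization are measured by Alexa 594 fluorescence polarization (ex 555, em 632 nm). K18 P301L tau is used at 15 uM with 0.24 uM labeled tracer, and 20 uM heparin induces aggregation over 6 hr at 37 C.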
Tau fibril ThT – blocks human tau fibril formation measured by thioflavin T; recombinant tau K18 P301L (four-repeat tau fragment), heparin-induced fibrillization, ThT fluorescence; P10636; 270,000 compounds, 2.1% hits; Potency, µM (doses to about 57.4 µM), without a hit: top-dose activity, negative = inhibition, hits mostly inhibitors; AID 1460; note: nearly all actives have a fitted effect of over 55% in size
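In this qHTS, human K18 P301L tau is incubated with compound and heparin for 6 hr at 37 C, and Thioflavin T fluorescence then reports fibril load.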
The depositor's hits bear a star; ? = inconclusive; . = no result given; ! = not active in a repeat; [ ] = dose if it differs, or a comment. Sampled rows, rich in hits. Any-hit rate of the full collection: about 9.5%. Unless noted, calls come from the whole dose curve; as a rule, active = well fitted curve in the direction sought with a large enough effect; inconclusive = small, poorly fitted or top-dose-only effect, or another doubt; inactive = no such curve, though single readings can be large; an effect the other way counts as inactive or inconclusive. Unless noted, % is set by controls: 0 for no effect and ±100 for the full control effect; potency is the fitted concentration of half-maximal effect.

SMILES	HPGD inh	NPSR antagonist	ALDH1A1 block	Tau fluor counter	Tau FP inhib	Tau fibril ThT
CCSc1ccccc1C(=O)Nc1ccc(-c2nc3ccccc3s2)c(O)c1	.	.	.	-21%	-15%	?
Cc1cc(C)n(CCc2nc(-c3ccc(C)o3)cs2)n1	25µM*	-2%[46.1 µM]	4µM*	-7%	-7%	?
CCCN1C(=O)/C(=N\OCC(=O)Nc2ccc(C(C)C)cc2)c2ccccc21	-24%	-35%	0.5µM*	-20%	-1%	-27%
S=c1[nH]nc(Cc2cccc3ccccc23)n1-c1ccccc1	14µM*	-11%[46.1 µM]	?	-13%	0%	?
FB(F)F	5%	.	1%	.	.	.
C=CCc1ccc(OCCCCNC(C)CC)c(OC)c1 (stereo not drawn)	1%	7%	?	4%	0%	2%
Nc1ccccc1C(=O)/C=C/c1ccc2c(c1)OCO2	?	18%	-6%	-22%	2%	14µM*!
CN(c1ccccc1)S(=O)(=O)c1ccc(NC(=O)c2ccccc2)cc1	-26%	-17%	-11%	?	?	-5%
O=C1c2ccccc2C(=O)C1c1ccc2ccccc2n1	-4%	-12%[46.1 µM]	25µM*!	-5%	2%	2.2µM*
COC(=O)C1=C(C)NC(C)=C(C(=O)OC)C1c1ccc(-c2cccc([N+](=O)[O-])c2)o1	.	-51%	.	?	-20%	-18%
CN(C)CCNC(=O)c1cc(Br)ccc1Cl	-4%	1%[46.1 µM]	8%	1%	-6%	-1%
CN1C2C=C3C(C#N)=C(N)C(C#N)(C#N)[C@@H](c4cccs4)C3C1CC2 (stereo partly drawn)	?	-4%[46.1 µM]	?	-14%	?	20µM*
Cc1c(CNC2CCCCC2)c(C(=O)O)c(C)n1Cc1ccccc1F	.	.	.	-5%	-2%	0%
CCOC(=O)CSc1nc2ccc(N)cc2s1	?	-14%[46.1 µM]	20µM*	-23%	7%	?
COC(=O)c1ccc2c(=O)n(Cc3ccco3)c(SCC(=O)Nc3cc(C)on3)nc2c1	.	-34%	8%	-5%	?	-3%
CC(C)C1C(C#N)=C(N)SC(N)=C1C#N	?	-24%[46.1 µM]	8.9µM*	-4%	-2%	1%
CCCc1cc2c(=O)c(-c3ccc4c(c3)OCCO4)c(C)oc2cc1OS(C)(=O)=O	-12%	?	0.35µM*	-24%	9%	?
COCc1cc(C)nc(SCC[N+](C)(C)CC(=O)c2ccc(Br)cc2)c1C#N	.	-31%	7.9µM*	-2%	5%	-9%
Cc1n[nH]c(=S)n1/N=C/c1ccc(OCc2ccc(Cl)cc2)cc1	7.9µM*	-30%[46.1 µM]	0%	-16%	0%	-9%
CN(C)S(=O)(=O)n1ccnc1	-7%	-1%[46.1 µM]	6%	-2%	3%	-10%
NS(=O)(=O)c1ccc(NC(=S)NCCc2ccccc2)cc1	.	-4%	?	-3%	-7%	10%
CCOC(=O)CS(=O)(=O)c1nc(-c2ccccc2)cc(C(F)(F)F)n1	14µM*	10µM*	-1%	2%	?	?
CCOC(=O)c1sc(N)c(C(N)=O)c1C	.	12%	?	-5%	-3%	-9%
COc1cc(CNc2ccc(N3CCCC3)cc2)cc(Cl)c1OC	.	-12%	?	?	?	4µM*
CC(=O)c1sc2nc(CSc3nnnn3-c3ccccc3)[nH]c(=O)c2c1C	.	-13%	25µM*	-24%	16%	?
SMILES	HPGD inh	NPSR antagonist	ALDH1A1 block	Tau fluor counter	Tau FP inhib	Tau fibril ThT
CCn1c(SCC(=O)N/N=C/c2cc(OC)c(OC)c(OC)c2)nc2ccccc21	-3%	15%	25µM*	-2%	5%	-15%
O=C(CN1C(=O)/C(=C\C=C\c2ccccc2)SC1=S)Nc1ccc(F)cc1	-25%	-28%	17%	13%	4%	12%
CCc1ccc[n+](-c2[nH]c(=O)sc2/C=N/N=C(\N)[O-])c1	.	-7%	.	-18%	-5%	.
COc1ccc(C(=O)NC(=S)N2CCCCC2)cc1	18µM*	-8%[46.1 µM]	16µM*	-6%	-3%	-6%
COc1ccccc1/C=C/C1(C(=O)NC2CCCC2)CC(=O)N1c1ccc(F)cc1 (stereo not drawn)	-12%	?	32µM*	-5%	0%	-15%
CCOCC(=O)Nc1nc2c(s1)C(=O)CC(C)(C)C2	?	-11%[46.1 µM]	?	0%	0%	1%
CO[C@H]1COC(=O)C/C=C\[C@H](C)[C@@H](OC)COC(=O)[C@H](C)COC(=O)C/C=C\[C@@H]1C	.	.	-5%[13.5 µM]	-8%[11.6 µM]	0%[11.6 µM]	-11%[11.5 µM]
C=C(C)C(=O)OC1(C(F)(F)F)Oc2cc(C)ccc2NC1=O (stereo not drawn)	-9%	10µM*	2%	-21%	?	16µM*
O=C(O)c1cc(=O)c2c(Cl)cc(Cl)cc2[nH]1	28µM*	-16%[46.1 µM]	-1%	-1%	-1%	0%
CC1CC(C)CN(Cc2nc3c(c(=O)n(C)c(=O)n3C)n2CCN2CCOCC2)C1 (stereo not drawn)	-1%	3%[46.1 µM]	7.9µM*	10%	6%	-3%
Cc1ccccc1-c1nsc(SCC(=O)NCc2ccc3c(c2)OCO3)n1	-18%	1%	22µM*	-23%	0%	-12%
Cc1ccc(NC(=O)c2ccc([N+](=O)[O-])cc2)cc1S(=O)(=O)N(C)C	.	-12%	?	-22%	13%	-5%
Cc1ccn2c(C(=O)NN=C3CCN(C)CC3)c(C)nc2c1	.	26%	2.2µM*	-11%	-10%	-4%
N#C/C(=C\c1c[nH]c2ccccc12)c1nnc2n1CCCCC2	13µM*	?	-14%	-3%	1%	-13%
O=C(Nc1cccc(Cl)c1)c1c(NC(=O)C(F)(F)F)sc2c1CCCC2	.	.	.	?	?	10µM*
CCc1ccc(NC(=O)c2cnn(-c3ccccc3)c2C)cc1	2.5µM*	-2%	9%	-11%	5%	-12%
CCc1ccc(NC(=O)c2ccc(OC)c([N+](=O)[O-])c2)cc1	-19%	9%	11µM*	-13%	1%	-13%
COC(=O)[C@H](COC(C)(C)C)NC(=O)O[C@@H]1Cc2cc(OC)ccc2O[C@H]1c1cccc(OC)c1	-17%	.	-8%	-11%	1%	-9%
Cc1ccccc1NC(=O)CNc1ccc(Cl)c(C(F)(F)F)c1	.	4%[46.1 µM]	?	?	3%	-7%
O=C(CCC1CCCC1)Nc1ccccc1-c1ccccc1	-8%	?	20µM*	-12%	15%	-18%
Cc1ccc(-c2nnc(Nc3cccc(Br)c3)c3ccccc23)cc1S(=O)(=O)N1CCCCC1	.	.	.	-13%	?	4%
N#Cc1c(C(F)(F)F)cc(-c2cccs2)nc1SCC(=O)Nc1cccc(C(F)(F)F)c1	.	.	.	-22%	?	-11%
